We go through 14 compounds from PubChem BioAssay (NCI).

Test systems include T-47D breast; BT-549 breast; MDA-MB-435 melanoma; SW-620 colon; MCF7 breast; HCT-116 colon; HCC-2998 colon; KM12 colon.
Common to all, as to assay: NCI-60 one-dose screen, 48 h (100 = growth as untreated, 0 = no growth, -100 = all killed)
Holding throughout (details): 10 µM unless noted

Compounds without any hit were thinned out: in the full panel of roughly 83,000, 20% have a hit.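 Cell lines were cultured in 96-well plates, exposed to a single compound concentration, and assessed for percent growth 48 hours later.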 Values without a mark were called inactive. Active and inactive are the calls of the source. Rule for the calls: active = growth percent below 10; inactive = the rest.

On to `CCCCn1c(-c2ccc(C(=O)O/N=C(\N)c3ccc4c(c3)OCO4)cc2)nc(-c2ccccc2)c1-c1ccccc1`, for which the growth in the test with T-47D breast is 0.0231% (active); in the test with BT-549 breast it was 54.5%; in the test on MDA-MB-435 melanoma, 46.1%; in the test with SW-620 colon, 60.3%; with MCF7 breast it was 48.1%; in the test on HCT-116 colon, 4.35% (active). In addition, the figures for the growth in the test with HCC-2998 colon and in the test on KM12 colon were 61.5% and 36.8%, respectively.

Regarding `Nc1ccc(-c2cc3c(NCc4ccccc4)ncnc3s2)cc1`, the growth with T-47D breast was 52.4%; with BT-549 breast, 78.2%; in the test with MDA-MB-435 melanoma it was 93.7%; in the test with SW-620 colon, 105%; with MCF7 breast, 72.5%; in the test on HCT-116 colon, 95.6%. In addition, the values for the growth in the test with HCC-2998 colon and in the test on KM12 colon were 92.6% and 88.6%, respectively.

Take `COc1cc2c(cc1-c1c(C)noc1C)ncc1nc(C3CCCC3)n([C@H](C)COC(F)F)c12`: the growth in the test on T-47D breast was 29.7%; in the test on BT-549 breast it was 54.8%; in the test with MDA-MB-435 melanoma, 32.4%; in the test on SW-620 colon it was 57.5%; in the test with MCF7 breast it was 19.9%; in the test on HCT-116 colon, 31%. In addition, the growth in the test on HCC-2998 colon was 43.3%; with KM12 colon it was 45.8%.

As to `COc1cc(/C=C/c2cc(O)c3cc(C(C)=O)c(=O)oc3c2)cc2c1O[C@]1(C)CC[C@@H](O)C(C)(C)[C@H]1C2`, the growth with T-47D breast is 60%; with BT-549 breast, 35%; in the test with MDA-MB-435 melanoma, 21.2%; in the test on SW-620 colon it was 28.4%; in the test on MCF7 breast, 5.64% (active); with HCT-116 colon, 44.2%. Further, the growth in the test on HCC-2998 colon is 67%; with KM12 colon, 57.6%.

With `CNC(=O)c1cc(Oc2ccc(NC(=O)Nc3ccc(Cl)c(SC)c3)c(F)c2)ccn1`, the growth was -3.32% (active) with T-47D breast; 64.7% in the test on BT-549 breast; 32.6% in the test on MDA-MB-435 melanoma; 67.5% with SW-620 colon; 30% in the test with MCF7 breast; 30.8% with HCT-116 colon. The figures for the growth in the test with HCC-2998 colon and with KM12 colon were 51.3% and 29.3%, respectively.

Consider `CCn1c(Cc2ccccc2Nc2c(Cl)cccc2Cl)nnc1SCC(=O)NN1C(=O)/C(=C/c2cc(OC)c(O)c(OC)c2)SC1=S`, for which the growth in the test on T-47D breast was 24.4%; with BT-549 breast, 50%; in the test with MDA-MB-435 melanoma, -46.5% (active); with SW-620 colon, 21.2%; in the test with MCF7 breast it was 16.9%; with HCT-116 colon, 11.5%. The results for the growth in the test on HCC-2998 colon and in the test on KM12 colon were 56.9% and 18%, respectively.

As to `COc1cc(/C=C/C(=O)c2ccc(O)c(CN3CCN(c4cc5c(cc4F)c(=O)c(C(=O)O)cn5C4CC4)CC3)c2)cc(OC)c1OC`, the growth in the test with T-47D breast was 50.4%; with BT-549 breast it was 31.8%; in the test on MDA-MB-435 melanoma it was 28.6%; with SW-620 colon it was 34.8%; in the test on MCF7 breast, 18.6%; in the test on HCT-116 colon, 7.72% (active). Moreover, the growth in the test with HCC-2998 colon is 67.2%; with KM12 colon, 72%.

For `CCN(CC)c1ccc(-c2cc(-c3cc(OC)c(OC)c(OC)c3)nc(N3CCOCC3)c2C#N)cc1`, the growth is 22.2% in the test with T-47D breast; 38.6% with BT-549 breast; -27.5% (active) in the test with MDA-MB-435 melanoma; 30.8% in the test on SW-620 colon; 29.8% in the test with MCF7 breast; 10.5% with HCT-116 colon. Besides, the figures for the growth in the test on HCC-2998 colon and in the test on KM12 colon were 29.9% and 27.1%, respectively.

As to `CN(Cc1cc(Cl)cc(Cl)c1O)Cc1cc(Cl)cc(Cl)c1O`, the growth in the test on T-47D breast was 76.4%; in the test with BT-549 breast, 86.4%; in the test with MDA-MB-435 melanoma it was 68.2%; in the test with SW-620 colon it was 73.2%; in the test with MCF7 breast it was 67.6%; in the test with HCT-116 colon, 58.9%. Besides, the growth with HCC-2998 colon was 83.5%; with KM12 colon, 74.8%.

With `COc1ccc(Nc2nc(SC)nc(-c3cccc([N+](=O)[O-])c3)c2C#N)cc1`, the growth with T-47D breast is 70.1%; in the test with BT-549 breast, 86.9%; in the test with MDA-MB-435 melanoma, 66.5%; in the test on SW-620 colon, 57.9%; in the test on MCF7 breast it was 66.7%; with HCT-116 colon, 15.8%. The growth in the test with HCC-2998 colon is 94.3%; with KM12 colon, 97.7%.

With `O=C(COc1ccc(/C=C2\CSc3ccccc3C2=O)cc1)Nc1nccs1`, the growth was 90% with T-47D breast; 112% in the test on BT-549 breast; 65.4% with MDA-MB-435 melanoma; 17.3% in the test with SW-620 colon; 6.72% (active) with MCF7 breast; 48.2% in the test on HCT-116 colon. Moreover, the growth in the test on HCC-2998 colon was 103%; with KM12 colon, 13.8%.

Take `COC(=O)c1ccc(NC(=O)c2ccc(-c3cccc([N+](=O)[O-])c3)o2)cc1`: the growth in the test with T-47D breast was 96.4%; in the test with BT-549 breast, 98.9%; in the test with MDA-MB-435 melanoma it was 101%; in the test on SW-620 colon, 101%; in the test on MCF7 breast, 76.8%; in the test on HCT-116 colon it was 96%. Moreover, the growth in the test with HCC-2998 colon and with KM12 colon was 102% in each case.

For the compound `COc1ccc(-c2nc3ccc(-c4nc5ccc(N6CCN(c7ccncc7)CC6)cc5[nH]4)cc3[nH]2)cc1OC`, the growth with T-47D breast was 6.91% (active); with BT-549 breast it was 39.4%; in the test on MDA-MB-435 melanoma, 31.4%; in the test on SW-620 colon, 35.6%; in the test with MCF7 breast, 12.3%; in the test on HCT-116 colon it was 17.8%. The figures for the growth in the test on HCC-2998 colon and in the test with KM12 colon were 34.9% and 92.8%, respectively.

Take `COc1ccc(-c2cc(-c3ccc(Nc4ccnc5cc(Cl)ccc45)cc3)nc(N3CCOCC3)n2)cc1`: the growth was -23% (active) in the test with T-47D breast; 45.8% in the test on BT-549 breast; 10.1% with MDA-MB-435 melanoma; 8.98% (active) with SW-620 colon; 22.7% in the test on MCF7 breast; 52.8% in the test with HCT-116 colon. Also, the growth in the test with HCC-2998 colon is 98.8%; with KM12 colon, 44.9%.
